Data reported in the supplement of paper PMC6555819.

Tested on: VDR:RXRa (NR concentration 270 nM, RXRa partner concentration 90 nM)
Test: PBM binding z-score (relative to random genomic background probes); higher = stronger binding; sequences stand for … in GC…GCGATTGACAGCGTAGAATGAAGG
Description: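 Protein-binding microarray (Agilent 4x180K custom design, double-stranded 60-nt probes: 5' GC cap, 34-nt variable region, 24-nt constant primer region; full probe sequence given). Purified or IVT nuclear receptor:RXRα heterodimers (3:1 NR:RXRα, mostly 270:90 nM) or homodimers were incubated for 1 h in PBS with 2% milk and no ligand, then detected with Alexa488 antibodies. Fluorescence from o1-orientation probes (~5 replicates averaged) was converted to z-scores against 500 random hg19 background probes. Variable regions are seed direct-repeat (DR0–DR5) sites, all their single-nucleotide variants and half-site ablations.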

Compared with CATACTAGGTCACGAAAGGTCAAAGTCGAATGAC, ACAGACTGGTGAGTGAAGGTAACTCAGCTGGACG is lower in PBM binding z-score: 6.92 for the first, -0.365 for the second.

Going from ATCAAAAGGTCGTGAGGTGAGTATACAGAAAGGC to CCTCGGAGGACAACAGGAGGTCAGAGGTGCCAGA, the PBM binding z-score falls from 3.92 to 2.28.

First: GCTGCTAGGTCAACTGGTGGTCAGCTAAAGCTCG
Second: GATACAGGGTCAGATAGAGGCCAGAGTATGGAAA
The PBM binding z-score of the first is lower: 1.64 for the first, 3.49 for the second.

Compared with TAGCCTAGGTCATGCGGGCCCGTATAGTGTCGGC, ATTTCTAGGTAAAGATAGTTCAGTGAATGCAAAT is lower in PBM binding z-score: 1.97 for the first, 1.18 for the second.

Going from TAGCCTAGTTCAGATCGGGCCAGTATACGCTATA to TCTCCGAGGACACGAAAGGTCAGAGCTCGACATC, the PBM binding z-score rises from -0.0916 to 3.72.

First: TCTTGTAGATCAGCAGGTTAAGAATGCTGGCCAA
Second: TGTCAAATTTCAAAGGTAACGTAAGTATCCACAC
The PBM binding z-score of the first is lower: 0.397 for the first, 0.605 for the second.

First: TGTCGAAGTTCAAAGGTAACGTAAGTATCCACAC
Second: CCTATTAATTGACCATAAGGGCAACCGAAGCTCG
The PBM binding z-score of the first is higher: 3.71 for the first, 0.371 for the second.

Compared with TTACCAAGGTGAGATGAGGTCGTTGATCCAACTC, ATCGTAAGGTCGAAGGTGAGTATACCCACCCGAA is lower in PBM binding z-score: 4.7 for the first, 2.04 for the second.

First: CCTAGTTGGTCAGTAGGTCACACACCGGATATGA
Second: TGTCAAAGTTCAATGGTAACGTAAGTATCCACAC
The PBM binding z-score of the first is lower: 1.91 for the first, 3.81 for the second.

Compared with CCGACTGGGGCAATGTTACCATAACGCACAGCCA, TTACCAAGGTGAGCTGAGGTCGTTGGTCCAACTC is higher in PBM binding z-score: -0.586 for the first, 3.79 for the second.

Compared with TAGAGTAGGTTACCAATGGGGCATTCAGCTTTCT, ACAGACAGGTGATGAATGTAACTCAGGCTATCAT is lower in PBM binding z-score: 0.34 for the first, -0.0862 for the second.

First: AATACAGGGTCACTAGGCCAGAGGAGGTACGAAT
Second: GCTGCTATGTCAACTGATGGTCAGCTAAAGCTCG
The PBM binding z-score of the first is higher: 4.09 for the first, -0.38 for the second.

First: ATATGTAGGTTATCGGGTCATTCTGTTTGCGCAT
Second: CAAACTAGGTCACAGAGGTCAGAGTCCGTGCGTA
The PBM binding z-score of the first is lower: 3.82 for the first, 7.34 for the second.

Going from TCTTGTAGATCAACAGGAGGATAAGAAAGATCGA to GCTTGTAGATCAAGGTTAACAAAGACTAAGCTAA, the PBM binding z-score rises from 0.0724 to 0.333.

Compared with GCTATTAGTTGAAAGTGCAACCGAATGATTCTCG, TCTTGTAGATCAACAGGAGGTTTAGAAAGATCGA is higher in PBM binding z-score: 0.133 for the first, 0.171 for the second.

Going from ATATGTAGGTTAGCTGGGGGCATTCAGACTAGGC to CCTATTAGTTGACCATAAGAGCAACCGAAGCTCG, the PBM binding z-score falls from 4.08 to 1.06.

First: CGAACTAGGTCATCCCGGACAGTGAATACATTGA
Second: AGAACGAGGGCACGCTCAGTTGATAGCAGAGTAG
The PBM binding z-score of the first is higher: 3.63 for the first, 1.4 for the second.

Compared with AGAACGAGGGCACGCTGTGTTGATAGCAGAGTAG, TCATATAGGTAAAAGGTGAAAGGCGGTGTGGTAA is higher in PBM binding z-score: 0.783 for the first, 1.39 for the second.

First: AGAACGAGGGCACGCCGAGTTGATAGCAGAGTAG
Second: CTCGATAGGTCGTGCTCAGGTGAGTATACCAAAC
The PBM binding z-score of the first is higher: 2.27 for the first, 0.637 for the second.

Going from GATACAGGGTCAGCTAGAGGCCGGAGTATGGAAA to GTACCAAGGTAAATAGGTCGTTGATGAGTAGGCG, the PBM binding z-score falls from 2.8 to 0.336.
